A number with no mark means an inactive call. The source made the active and inactive calls.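 Rule for the calls: active = mean inhibition over 43.08%, the solvent-only control mean plus 3 SD; inactive = the rest.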
The compounds below were run against Nuclear receptor coactivator 3 (Homo sapiens) (UniProt Q9Y6Q9) (assay: NCOA3 GAL4-fusion reporter inhibition – cell-based, luminescence, quadruplicate, confirmation (AID 588792;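 note: 0% = DMSO treated cells and 100% = gossypol at 36 µM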)). Details: HEK293 GAL4-SRC3 luciferase reporter, at 3.6 µM, stronger effect = higher value.
Sequence of Nuclear receptor coactivator 3 (Homo sapiens) (Q9Y6Q9 whole entry, looked up, the tested form may be a part): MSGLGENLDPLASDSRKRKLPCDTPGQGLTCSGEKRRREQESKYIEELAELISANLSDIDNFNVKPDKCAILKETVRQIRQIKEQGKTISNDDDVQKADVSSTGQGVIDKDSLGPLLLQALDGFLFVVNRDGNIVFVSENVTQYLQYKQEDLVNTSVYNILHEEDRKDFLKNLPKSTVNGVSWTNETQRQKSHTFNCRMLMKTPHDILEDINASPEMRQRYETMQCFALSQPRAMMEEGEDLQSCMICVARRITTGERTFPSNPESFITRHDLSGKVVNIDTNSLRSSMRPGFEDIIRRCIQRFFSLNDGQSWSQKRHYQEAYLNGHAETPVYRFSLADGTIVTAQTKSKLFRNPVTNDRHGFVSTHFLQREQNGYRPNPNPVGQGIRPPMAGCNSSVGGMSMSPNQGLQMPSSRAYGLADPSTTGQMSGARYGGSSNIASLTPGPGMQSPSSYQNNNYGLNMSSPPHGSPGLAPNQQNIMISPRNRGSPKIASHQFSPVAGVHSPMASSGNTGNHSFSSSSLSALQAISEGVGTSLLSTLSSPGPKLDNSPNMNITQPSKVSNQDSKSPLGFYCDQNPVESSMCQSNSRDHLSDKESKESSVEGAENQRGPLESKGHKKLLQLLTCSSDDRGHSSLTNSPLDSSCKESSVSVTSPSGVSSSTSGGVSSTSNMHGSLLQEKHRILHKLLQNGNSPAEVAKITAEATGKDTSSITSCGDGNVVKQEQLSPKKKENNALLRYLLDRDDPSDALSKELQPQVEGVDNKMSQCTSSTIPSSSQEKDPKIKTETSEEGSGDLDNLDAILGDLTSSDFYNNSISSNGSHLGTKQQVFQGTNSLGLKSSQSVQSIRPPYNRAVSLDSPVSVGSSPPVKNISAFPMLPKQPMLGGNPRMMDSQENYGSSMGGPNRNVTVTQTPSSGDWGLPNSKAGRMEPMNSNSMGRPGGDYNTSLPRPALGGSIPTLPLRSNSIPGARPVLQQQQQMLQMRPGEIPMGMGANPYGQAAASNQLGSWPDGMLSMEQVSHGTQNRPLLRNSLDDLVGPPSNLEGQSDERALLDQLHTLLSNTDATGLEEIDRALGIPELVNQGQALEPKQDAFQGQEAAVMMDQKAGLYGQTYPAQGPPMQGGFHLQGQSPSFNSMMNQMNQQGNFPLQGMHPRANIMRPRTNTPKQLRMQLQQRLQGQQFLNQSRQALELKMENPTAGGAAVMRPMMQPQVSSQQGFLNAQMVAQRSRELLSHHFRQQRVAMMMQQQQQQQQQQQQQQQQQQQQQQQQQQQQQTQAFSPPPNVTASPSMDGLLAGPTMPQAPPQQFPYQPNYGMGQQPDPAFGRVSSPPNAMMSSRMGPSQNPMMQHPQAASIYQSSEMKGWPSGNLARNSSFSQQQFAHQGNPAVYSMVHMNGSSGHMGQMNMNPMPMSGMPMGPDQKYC
For `COc1ccc(-c2c[n+]3c(n2-c2ccccc2)SCC3)cc1`, the inhibition was 17.9%.
`CCOC(=O)C(=Cc1ccccc1)C(=O)c1ccccc1` showed an inhibition of 21.3%.
With `CCC(=O)Oc1c(C(=O)CC)cc2c(C)cc(=O)oc2c1C` the inhibition was 15.1%.
For `CC(=O)N(C(C)=O)c1ncc2c([nH]c3ccccc32)c1C#N`, the inhibition was 47.9% (active).
With `CCOC(=O)C(=Cc1cc(=O)c(OC)co1)C(=O)OCC` the inhibition was 48.6% (active).
In the case of `COCC(C)n1c(C)cc(C(=O)COC(=O)c2cc(=O)[nH]c3ccccc23)c1C` (stereo not given), the inhibition is reported as 1.93%.
In the case of `CCN(CC)c1ccc2cc(NC(=O)CCC(=O)O)c(=O)oc2c1`, the inhibition is reported as 68.4% (active).
`COc1cc(/C=C2\SC(N)=NC2=O)cc(OC)c1` was tested, and the inhibition was 20.4%.
`O=C(CCl)N1N=C(c2cccs2)CC1c1ccco1` (stereo not given) gave an inhibition of 27.7%.
`COc1ccc(OC)c(/C=C/c2ccnc3ccccc23)c1` showed an inhibition of 19.1%.
`CC12CCC(C(=O)N/N=C/c3ccc(O)cc3O)(OC1=O)C2(C)C` (stereo not given) was tested, and the inhibition was 6.17%.
With `CCOc1ccc(-n2c(C)c(C(C)=O)c3cc(OC(C)=O)ccc32)cc1` the inhibition was 67.3% (active).
For `COc1ccc(C(C(=O)NC2CCCCC2)N(C(=O)CCl)c2ccc(C)cc2)cc1` (stereo not given), the inhibition was 71.8% (active).
Work on `NC(=O)C(C(=O)/C=C/c1ccc(Cl)cc1)=C1SCCS1` yielded an inhibition of 29.4%.
Work on `Cc1sc2ncnc(N3CCC(C(=O)Nc4ccccc4C(C)(C)C)CC3)c2c1C` yielded an inhibition of 35.8%.
Compound `COc1ccc(C)cc1N=Nc1ccc(O)c2ncccc12` has an inhibition of 9.14%.
In the case of `Cn1c(CC(=O)Nc2ccc(Cl)c(Cl)c2)nnc1SCC(=O)N1CCN(c2ccccc2)CC1`, the inhibition is reported as 14.9%.
`CCOC(=O)c1c(C)c2c(=O)[nH]cnc2n1-c1ccccc1` was tested, and the inhibition was 51.5% (active).
Compound `COc1ccc(-n2cnc3c(sc4nccc(N(C)C)c43)c2=O)cc1` has an inhibition of 40.1%.
In the case of `COc1ccc(-n2cc(-c3ccccc3)[n+]3c2CCCCC3)cc1`, the inhibition is reported as 24.8%.
In the case of `COc1ccc(/C=C2\N=C(C(C)(C)C)OC2=O)c(OC)c1`, the inhibition is reported as 9.73%.
`CN(CC1CCCO1)S(=O)(=O)c1ccc(C(=O)Nc2nc3cc4c(cc3s2)OCO4)cc1` (stereo not given) was tested, and the inhibition was 14.7%.
`CN1CC(=O)N2C(c3cccc([N+](=O)[O-])c3)c3[nH]c4ccccc4c3C[C@H]2C1=O` (stereo not given in full) showed an inhibition of 36.1%.
Work on `N=c1c2c(-c3ccccc3)c(-c3ccccc3)n(Cc3ccccc3)c2ncn1CCCO` yielded an inhibition of 12%.
`O=C(N/N=C/c1cc([N+](=O)[O-])ccc1O)c1cccc(N2CCCC2=O)c1` was tested, and the inhibition was 15.9%.
Compound `CCc1ccc(-c2cc(C(F)(F)F)n3nc(C(=O)Nc4cnn(Cc5ccc(C)cc5)c4)cc3n2)s1` has an inhibition of 10.1%.
`c1ccc(CNc2c3ccccc3nc3ccccc23)cc1` showed an inhibition of 11.8%.
In the case of `Nc1nccc(-c2ccc(-n3cnc4ccccc43)cc2)n1`, the inhibition is reported as 56.7% (active).
`CN=C1S/C(=C\c2cc(C)n(-c3ccccc3F)c2C)C(=O)N1C` was tested, and the inhibition was -15.3%.
In the case of `COC(CN(C(=O)CCl)C(C(=O)NC1CCCCC1)c1ccccc1C)OC` (stereo not given), the inhibition is reported as 53.3% (active).
Work on `CCN1/C(=C/c2ccc3cc(C)cc(C)c3[n+]2CC)Sc2cc(C)ccc21` yielded an inhibition of 39.4%.
In the case of `O=C(N/N=C/c1c(O)ccc2ccccc12)c1cccc(C(F)(F)F)c1`, the inhibition is reported as 82.3% (active).
`Cc1ccc(S(=O)(=O)N2CCOCC2)cc1NC(=O)CN1CCN(c2ccc(O)cc2)CC1` showed an inhibition of 12.4%.
`CC1=C(C(=O)OCc2ccc3c(c2)OCO3)C(c2ccccc2)NC(=O)N1` (stereo not given) was tested, and the inhibition was 78.7% (active).
`Cc1nc2ccc(NC(=O)c3ccc(Cl)c(S(=O)(=O)N(C)c4ccccc4)c3)cc2s1` was tested, and the inhibition was 19.2%.
Compound `OCCNc1ncnc2ccc(Br)cc12` has an inhibition of 21.8%.
Work on `Cc1nc(N)c(CC(Br)CBr)c(Cl)n1` (stereo not given) yielded an inhibition of 31.8%.
`Cc1ccc(C(=O)O/N=C(\N)c2ccccc2)c(Cl)c1` showed an inhibition of -11.9%.
`Cc1oc2c(Cl)c(Cl)c(O)c(CN(C)C)c2c1C(=O)c1ccc(Cl)cc1` was tested, and the inhibition was 44.1% (active).
Work on `COc1cccc(-c2ccc3ncnc(NCc4ccc5c(c4)OCO5)c3c2)c1` yielded an inhibition of 37.3%.
